Measurements taken from PubChem BioAssay (NCI).
This is part of a sample that, as a whole, favours compounds with a hit. Of some 83,000 tested, about 20% had one in any assay.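 Activity criterion: percent growth below 10, measured after cells in 96-well plates were exposed to a single compound concentration for 48 hours.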 Active and inactive are the calls of the source.

Tests used:
Assay in all cases: NCI-60 one-dose screen, 48 h (100 = growth as untreated, 0 = no growth, -100 = all killed)
Settings in all cases: 10 µM unless noted
NCI-H23 lung = tested on: NCI-H23 lung
NCI-H226 lung = tested on: NCI-H226 lung
NCI-H322M lung = tested on: NCI-H322M lung
HOP-62 NSCLC = tested on: HOP-62 NSCLC
NCI-H460 lung = tested on: NCI-H460 lung
HOP-92 NSCLC = tested on: HOP-92 NSCLC
NCI-H522 lung = tested on: NCI-H522 lung
A549/ATCC NSCLC = tested on: A549/ATCC NSCLC
786-0 renal = tested on: 786-0 renal
COLO 205 colon = tested on: COLO 205 colon

Measured: growth

COc1ccc(-c2nc(-c3cn(C)c4ncccc34)cs2)cc1
inactive: NCI-H23 lung 11.1% [100 µM] | NCI-H522 lung 20.1% [100 µM] | A549/ATCC NSCLC 12.4% [100 µM]
active: NCI-H226 lung 2.9% [100 µM] | NCI-H322M lung 1.44% [100 µM] | HOP-62 NSCLC -49.5% [100 µM] | NCI-H460 lung -43% [100 µM] | HOP-92 NSCLC -40.4% [100 µM] | 786-0 renal -30.9% [100 µM] | COLO 205 colon -49.8% [100 µM]

COc1ccc(-c2cc(-c3ccccc3)nc(N3CCN(CCNc4ccnc5cc(Cl)ccc45)CC3)n2)cc1
inactive: NCI-H23 lung 14.8% | NCI-H226 lung 67.5% | NCI-H322M lung 88% | HOP-62 NSCLC 94.8%
active: NCI-H460 lung -68.6% | HOP-92 NSCLC -34.3% | NCI-H522 lung 2.04% | 786-0 renal -94.6% | COLO 205 colon -69.1%

N#Cc1nc(-c2ccccc2)oc1S(=O)(=O)N1CCN(c2ccc(F)cc2)CC1
inactive: NCI-H23 lung 80.8% | NCI-H226 lung 85.7% | NCI-H322M lung 91.6% | HOP-62 NSCLC 112% | NCI-H460 lung 102% | HOP-92 NSCLC 76% | 786-0 renal 64.9%
active: NCI-H522 lung 2.64%

O=C(NC1CC(F)C1)c1cc2cccnc2n1-c1ccc(Cl)c(Cl)c1 (centres undefined)
inactive: NCI-H23 lung 100% | NCI-H226 lung 103% | NCI-H322M lung 97.3% | HOP-62 NSCLC 98.9% | NCI-H460 lung 101% | HOP-92 NSCLC 83% | NCI-H522 lung 88.5% | A549/ATCC NSCLC 96.5% | 786-0 renal 95.2% | COLO 205 colon 109%

CSc1nc(C)c([N+](=O)[O-])c(N)n1
inactive: NCI-H23 lung 101% | NCI-H226 lung 102% | NCI-H322M lung 93.7% | HOP-62 NSCLC 104% | NCI-H460 lung 104% | HOP-92 NSCLC 89.3% | NCI-H522 lung 77.2% | 786-0 renal 103% | COLO 205 colon 110%

N=C(N)c1ccc(-c2ccc(-c3cc(Cl)cc(Cl)c3)s2)nc1
inactive: NCI-H23 lung 75.5% | NCI-H226 lung 93.7% | NCI-H322M lung 52.8% | HOP-62 NSCLC 86.5% | HOP-92 NSCLC 87.8% | NCI-H522 lung 34.1% | 786-0 renal 79.6%
active: NCI-H460 lung -60.3% | A549/ATCC NSCLC 0.133% | COLO 205 colon -38.4%

O=C(O)c1cn(C2CC2)c2cc(N3CCN(C(=O)Nc4nc(-c5ccc(Br)cc5)cs4)CC3)c(F)cc2c1=O
inactive: NCI-H23 lung 12.4% | NCI-H226 lung 18.9% | HOP-62 NSCLC 21.8% | NCI-H460 lung 10.4% | A549/ATCC NSCLC 14.3% | 786-0 renal 27.3% | COLO 205 colon 24.2%
active: NCI-H322M lung 6.95% | HOP-92 NSCLC -8.59% | NCI-H522 lung 5.78%

COc1cc(OC)c(/C=C/C(=O)c2c(O)cc(OC)c(C3CCN(C)CC3)c2OC)c(OC)c1
active: NCI-H23 lung -58.8% | NCI-H226 lung -47.7% | NCI-H322M lung -15.8% | HOP-62 NSCLC -96.2% | NCI-H460 lung -75% | HOP-92 NSCLC -12.2% | NCI-H522 lung -80% | 786-0 renal -97.7% | COLO 205 colon -96.7%

N=c1c(S(=O)(=O)c2ccccc2)cc2c(=O)n3ccccc3nc2n1CC1CCCO1 (centres undefined)
inactive: NCI-H23 lung 99.8% | NCI-H226 lung 103% | NCI-H322M lung 96.4% | HOP-62 NSCLC 95% | NCI-H460 lung 105% | HOP-92 NSCLC 94.5% | NCI-H522 lung 100% | 786-0 renal 103% | COLO 205 colon 113%

C=C(C)[C@@H]1CCC[C@]2(C(=O)O)CC[C@]3(C)[C@@H](CC[C@@H]4[C@@]5(C)C/C(=C/c6ccncc6)C(=O)C(C)(C)[C@@H]5CC[C@]43C)[C@@H]12
inactive: NCI-H23 lung 20.9% | NCI-H226 lung 36.1% | NCI-H322M lung 26.3% | HOP-62 NSCLC 50.4% | HOP-92 NSCLC 57.2% | NCI-H522 lung 16.6% | 786-0 renal 39.8%
active: NCI-H460 lung 5.65% | COLO 205 colon 6.51%

COC(=O)CC[C@@H]1O[C@@H](c2ccc(F)cc2)[C@@H](O)[C@H]1O
inactive: NCI-H23 lung 103% | NCI-H226 lung 101% | NCI-H322M lung 106% | HOP-62 NSCLC 104% | NCI-H460 lung 109% | HOP-92 NSCLC 93.9% | NCI-H522 lung 99.7% | 786-0 renal 105% | COLO 205 colon 110%

COc1ccc(-c2nc(/C=C3\C(=O)N(C)c4ccccc43)c3ccccn23)cc1
inactive: NCI-H23 lung 76.2% | NCI-H226 lung 63.8% | NCI-H322M lung 88.3% | HOP-62 NSCLC 62.7% | NCI-H460 lung 63.4% | HOP-92 NSCLC 84.1% | NCI-H522 lung 58.7% | 786-0 renal 38.3% | COLO 205 colon 119%

COc1ccc(C(=O)/C=C/c2ccc(N3CCCCC3)cc2)cc1OC
inactive: NCI-H23 lung 92.5% | NCI-H226 lung 72.7% | NCI-H322M lung 91.5% | HOP-62 NSCLC 98.3% | NCI-H460 lung 97.9% | HOP-92 NSCLC 69.9% | NCI-H522 lung 84.4% | 786-0 renal 103% | COLO 205 colon 100%

CCCC(CC)(C(=O)Nc1ccc2nc(C)cc(N)c2c1)C(=O)Nc1ccc2nc(C)cc(N)c2c1
inactive: NCI-H23 lung 94.1% | NCI-H226 lung 97.8% | NCI-H322M lung 108% | HOP-62 NSCLC 107% | NCI-H460 lung 106% | HOP-92 NSCLC 117% | NCI-H522 lung 92% | 786-0 renal 103% | COLO 205 colon 114%

CN(C)c1ccc(/C=C(\C#N)c2cc3ccccc3[nH]2)cc1
active: NCI-H522 lung -9.55% | COLO 205 colon 4%
inactive: NCI-H23 lung 28.4% | NCI-H226 lung 70.8% | NCI-H322M lung 38.4% | HOP-62 NSCLC 28.7% | NCI-H460 lung 13.3% | HOP-92 NSCLC 26.4% | 786-0 renal 32.9%

Cc1cccc(Oc2ccc(Nc3ncnc4ccc(NC(=O)CN5CCN(C)CC5)cc34)cc2Cl)c1
inactive: NCI-H23 lung 69.6% | NCI-H226 lung 85.2% | NCI-H322M lung 15.1% | HOP-62 NSCLC 60% | HOP-92 NSCLC 43.1% | A549/ATCC NSCLC 28.4%
active: NCI-H460 lung 2.18% | NCI-H522 lung 0.619% | 786-0 renal -40.7% | COLO 205 colon -43.4%

O=C1c2ccccc2C(=O)c2c1c(C(=O)NCc1ccccc1)c1ccccn21
inactive: NCI-H23 lung 101% | NCI-H226 lung 100% | NCI-H322M lung 99.4% | HOP-62 NSCLC 94.4% | NCI-H460 lung 107% | HOP-92 NSCLC 91.7% | NCI-H522 lung 73.4% | 786-0 renal 94.5% | COLO 205 colon 108%

Cc1ccc(CNc2ccc3nc(CCC(C)C)[nH]c3c2)cc1
inactive: NCI-H23 lung 94.2% | NCI-H226 lung 89.8% | NCI-H322M lung 100% | HOP-62 NSCLC 99.6% | NCI-H460 lung 106% | HOP-92 NSCLC 56.7% | NCI-H522 lung 84.2% | 786-0 renal 84% | COLO 205 colon 102%

CCO/C=N/C1=C(C#N)C(c2ccc(F)cc2)c2sc3c(F)cccc3c2O1 (centres undefined)
active: NCI-H522 lung -22%
inactive: NCI-H23 lung 61.2% | NCI-H226 lung 67.8% | NCI-H322M lung 65.4% | HOP-62 NSCLC 50.9% | NCI-H460 lung 16.3% | HOP-92 NSCLC 58.8% | 786-0 renal 35.2% | COLO 205 colon 78.3%

O=c1c2c3c(sc2n2c(-c4cc(-c5ccccc5)no4)nnc2n1Cc1ccccc1)CCCC3
inactive: NCI-H23 lung 86.4% | NCI-H226 lung 97.6% | NCI-H322M lung 97.1% | HOP-62 NSCLC 92.5% | NCI-H460 lung 86% | HOP-92 NSCLC 76.5% | NCI-H522 lung 55.2% | 786-0 renal 87.6% | COLO 205 colon 96.4%

CC(C)N1C(=O)/C(=c2\sc3n(c2=O)C2C(NN=3)N(C)C(=O)N2C)c2ccccc21 (centres undefined)
inactive: NCI-H23 lung 74.6% | NCI-H226 lung 83% | NCI-H322M lung 91.6% | HOP-62 NSCLC 74.7% | NCI-H460 lung 62.2% | HOP-92 NSCLC 42.9% | NCI-H522 lung 33.9% | A549/ATCC NSCLC 50.8% | 786-0 renal 62.7% | COLO 205 colon 91.1%

Cc1ccc(C(=O)c2ccc(CC(=O)NN3C(=O)c4ccccc4C3=O)n2C)cc1
inactive: NCI-H23 lung 100% | NCI-H226 lung 97.8% | NCI-H322M lung 102% | HOP-62 NSCLC 88.9% | NCI-H460 lung 104% | HOP-92 NSCLC 97.8% | NCI-H522 lung 88.1% | 786-0 renal 103% | COLO 205 colon 105%

Cn1cc(-c2csc(-c3cn(CCCN4CCOCC4)c4ccccc34)n2)c2cccnc21
inactive: NCI-H23 lung 88.3% | NCI-H226 lung 75.7% | NCI-H322M lung 95.6% | HOP-62 NSCLC 97.4% | NCI-H460 lung 88.5% | HOP-92 NSCLC 67.7% | NCI-H522 lung 67.9% | 786-0 renal 74.4% | COLO 205 colon 73.9%

CCCCCN(CCCCC)CC(O)c1cc(C)c2ccc3cc(C(C)C)ccc3c2c1 (centres undefined)
active: NCI-H23 lung -52.1% | NCI-H460 lung 6.03% | HOP-92 NSCLC -43.6% | NCI-H522 lung -62.4% | 786-0 renal -80.5% | COLO 205 colon -14.9%
inactive: NCI-H226 lung 78.9% | NCI-H322M lung 76.7% | HOP-62 NSCLC 20%

N#Cc1c(Nc2ccc(N3CCOCC3)cc2)nc(SCC(=O)c2ccc(Br)cc2)nc1-c1ccccc1
inactive: NCI-H23 lung 98% | NCI-H226 lung 108% | NCI-H322M lung 97.7% | NCI-H460 lung 114% | HOP-92 NSCLC 99.7% | NCI-H522 lung 96.2% | A549/ATCC NSCLC 97.3% | 786-0 renal 101% | COLO 205 colon 107%

COc1cc(/C=C/C(=O)/C=C(O)/C=C/c2ccc(OC(=O)C34CC5CC(CC(C5)C3)C4)c(OC)c2)ccc1OC(=O)C12CC3CC(CC(C3)C1)C2
inactive: NCI-H23 lung 103% | NCI-H226 lung 93.6% | NCI-H322M lung 102% | NCI-H460 lung 108% | HOP-92 NSCLC 110% | NCI-H522 lung 94.8% | A549/ATCC NSCLC 103% | 786-0 renal 105% | COLO 205 colon 112%
